Laboratory results as given in PubChem BioAssay (Tox21).
Results filed as inconclusive are left out. Where a call stands in place of a potency, no number is given. Unmarked numbers belong to inactive results. Active and inactive are the calls of the source. Unless noted, the call rests on the fitted dose curve; in most records, active means well fitted curve in the direction sought with a large enough effect in the repeat runs; inconclusive means weak or mixed curves; inactive means no such curve, though single readings can be large; an effect the other way counts as inactive or inconclusive.

Tests used:
[1] = biological target: Retinoic acid receptor RXR-alpha (Homo sapiens) (UniProt P19793); experiment: qHTS assay to identify small molecule agonists of the RXR signaling pathway (AID 1159527; calls by dose curve; further: nearly all actives have a fitted effect of over 35% in size; further: potency means the concentration at half of the fitted maximal effect); settings: HEK293T RXRa-UAS-bla, beta-lactamase ratio, 16 h; series mostly up to 76.8 µM
Chain of Retinoic acid receptor RXR-alpha (Homo sapiens) (P19793 whole entry, looked up): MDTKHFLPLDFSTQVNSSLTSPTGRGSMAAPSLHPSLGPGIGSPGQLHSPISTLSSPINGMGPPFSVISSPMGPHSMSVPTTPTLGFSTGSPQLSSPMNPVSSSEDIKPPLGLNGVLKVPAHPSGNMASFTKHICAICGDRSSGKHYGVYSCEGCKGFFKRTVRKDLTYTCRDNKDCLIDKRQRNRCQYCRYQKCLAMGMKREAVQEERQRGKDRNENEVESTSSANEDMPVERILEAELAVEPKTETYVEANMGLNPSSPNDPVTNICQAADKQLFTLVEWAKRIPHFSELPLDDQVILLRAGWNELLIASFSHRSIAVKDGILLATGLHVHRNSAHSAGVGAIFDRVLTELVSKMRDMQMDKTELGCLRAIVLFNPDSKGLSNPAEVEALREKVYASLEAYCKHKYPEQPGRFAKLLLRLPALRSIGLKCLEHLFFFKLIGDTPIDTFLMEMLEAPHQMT
Outline: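 Cells plated at 2,000/well, rested 5 hr at 37 C, pin-dosed with DMSO compound solutions, incubated 16 hr, then loaded with B/G FRET substrate for 2 hr at RT before dual-emission fluorescence reading.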

[2] = qHTS assay to identify small molecule agonists of the RXR signaling pathway - cell viability counter screen (AID 1159529); settings: RXR-alpha-bla HEK293T viability, CellTiter-Glo, 16 h; series mostly up to 76.8 µM;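 further: HEK 293T cells carrying an RXR-alpha UAS beta-lactamase reporter; nearly all actives have a fitted effect of over 50% in size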
Outline: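 Steps: seed RXR-alpha-UAS-bla HEK 293T cells in assay medium containing 2% charcoal-stripped FBS; incubate 5 hr; add compounds in DMSO; incubate 16 hr at 37 C; after the bla read, add CellTiter-Glo and read luminescence at 30 min.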

[3] = qHTS assay to identify small molecule antagonists of the retinoid acid receptor (RAR) signaling pathway - cell viability counter screen (AID 1159551); settings: C3RL4 cells viability, ATP luminescence (CellTiter-Glo), 6 h; series mostly up to 92.4 µM; further: nearly all actives have a fitted effect of over 35% in size
Outline: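 Cytotoxicity counter screen: ATP content quantified by CellTiter-Glo luminescence in C3RL4 cells treated 6 hr at 37 C with compound and retinol (1 uM final). Cells plated at 1,000/well and cultured overnight before dosing.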

[4] = qHTS assay to identify small molecule antagonists of the retinoic acid receptor (RAR) signaling pathway (AID 1159552; further: nearly all actives have a fitted effect of over 50% in size); settings: C3RL4 RARE luciferase reporter, retinol-stimulated, 6 h; series mostly up to 92.4 µM
Outline: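 Retinol at 1 uM final stimulated RARE-luciferase expression in C3RL4 cells exposed to test compounds for 6 hr at 37 C. Reduced luminescence, read 30 min after detection reagent, indicated pathway antagonism.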

[5] = qHTS assay to identify small molecule agonists of the retinoic acid receptor (RAR) signaling pathway (AID 1159553); settings: C3RL4 RARE luciferase reporter, agonist, 6 h; series mostly up to 73.3 µM
Outline: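 Luminescence was measured 30 min after luciferase reagent addition at room temperature. Before that, C3RL4 reporter cells (1,000 per well, plated overnight) were treated with compound for 6 hr at 37 C and 5% CO2.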

Question: For C=C(C)[C@@H]1CCC2=CC(=O)C[C@@H](C)[C@]2(C)C1, which Potency [1] is on record?
Answer: inactive

Question: And the Potency [2]?
Answer: inactive

Question: And the outcome [3]?
Answer: inactive

Question: What does the source list for CC(C)COC(=O)c1ccccc1O?
Answer: Potency [1]: inactive; Potency [2]: inactive; outcome [3]: inactive

Question: For Cn1cnc2c(=O)[nH]c(N)nc21, which Potency [1] is on record?
Answer: inactive

Question: And the Potency [2]?
Answer: inactive

Question: And the outcome [3]?
Answer: inactive

Question: With NC(CS)C(=O)O (configuration not stated) as the molecule, how does the Potency [1] read?
Answer: inactive

Question: What about the Potency [2] of the same molecule?
Answer: inactive

Question: And the outcome [3]?
Answer: inactive

Question: For N#CCN(CC#N)CCN(CC#N)CC#N, which Potency [1] is on record?
Answer: inactive

Question: And the Potency [2]?
Answer: inactive

Question: And the outcome [3]?
Answer: inactive

Question: With Nc1nc2c(ncn2CCC(CO)CO)c(=O)[nH]1 as the molecule, how does the Potency [1] read?
Answer: inactive

Question: And the Potency [2]?
Answer: inactive

Question: What about the outcome [3] of the same molecule?
Answer: inactive

Question: What does the source list for COC(=O)CCCCCCCCC(=O)OC?
Answer: Potency [1]: inactive; Potency [2]: inactive; outcome [3]: inactive

Question: With C#CC(O)CCCCC (configuration not stated) as the molecule, how does the Potency [1] read?
Answer: inactive

Question: What about the Potency [2] of the same molecule?
Answer: inactive

Question: And the outcome [3]?
Answer: inactive

Question: Which Potency [1] does the source give for CC(=O)OC(C)(C)C here?
Answer: inactive

Question: What about the Potency [2] of the same molecule?
Answer: inactive

Question: What about the outcome [3] of the same molecule?
Answer: inactive

Question: Which Potency [1] does the source give for N[C@@H](CS)C(=O)O here?
Answer: inactive

Question: What about the Potency [2] of the same molecule?
Answer: inactive

Question: And the outcome [3]?
Answer: inactive

Question: Which Potency [1] does the source give for Cc1nccn1CC1CCc2c(c3ccccc3n2C)C1=O (configuration not stated) here?
Answer: inactive

Question: What about the Potency [2] of the same molecule?
Answer: inactive

Question: What about the outcome [3] of the same molecule?
Answer: inactive

Question: For CCCCC=O, which Potency [1] is on record?
Answer: 17.4 µM (active)

Question: And the Potency [2]?
Answer: inactive

Question: And the outcome [3]?
Answer: inactive

Question: With NC(=O)Nc1nc2ccccc2[nH]1 as the molecule, how does the Potency [1] read?
Answer: inactive

Question: What about the Potency [2] of the same molecule?
Answer: inactive

Question: What about the Potency [4] of the same molecule?
Answer: inactive

Question: What about the Potency [5] of the same molecule?
Answer: inactive

Question: For CC1(C)OC(=O)Nc2ccc(Br)cc21, which Potency [1] is on record?
Answer: inactive

Question: What about the Potency [2] of the same molecule?
Answer: inactive

Question: What about the outcome [3] of the same molecule?
Answer: inactive

Question: Which results are given for COCc1ccc(COC)cc1?
Answer: Potency [1]: inactive; Potency [2]: inactive; outcome [3]: inactive

Question: What does the source list for NC(=S)Nc1cccc2ccccc12?
Answer: activation [1]: 6.32% [at 6.98 µM]; activity change, negative = cytotoxicity [2]: -0.564% [at 6.97 µM]; activity change, negative = cytotoxicity [3]: 3.14% [at 8.39 µM]

Question: For CCCc1ccccc1O, which Potency [1] is on record?
Answer: inactive

Question: What about the Potency [2] of the same molecule?
Answer: inactive

Question: And the outcome [3]?
Answer: inactive
